{"source": "PubChem BioAssay (Tox21)", "note": "Results filed as inconclusive are left out. Unmarked numbers belong to inactive results. Activity calls are given as the source filed them. Calls follow the shape of the dose curve; as a rule, active = well fitted cell-killing curve with a large enough effect in the repeat runs; inconclusive = weak or mixed curves, or effect the other way; inactive = flat fitted curve, though single readings scatter. % is scaled to controls: 0 for no effect and ±100 for the full control effect; potency is read from the fitted curve at half-maximal effect.", "data": [{"test": "qHTS RealTime-Glo MT Cell Viability Assay in HEK293 cells - 40 hour (AID 1224874); also: nearly all actives have a fitted effect of over 50% in size", "conditions": "RealTime-Glo luminescence; max response: active compounds read low", "source_text": "U.S. Tox21 Program National Center for Advancing Translational Sciences [NCATS] NIH Chemical Genomics Center [NCGC] U.S. Environmental Protection Agency [EPA] National Institutes of Environmental Health Sciences [NIEHS] National Toxicology Program [NTP] U.S. Food and Drug Administration [FDA] Tox21 Assay Overview: Measure of cell viability is critical in the cell-base assay. Analysis of cell viability is necessary for the characterization of cell responses to cytotoxic drugs and environmental stress. A RealTime-Glo MT Cell Viability Assay to monitor cell viability in real time of continues cell culture during 40 hours of compound treatment was used to screen Tox21 10K library compounds in Hek293 cells. The RealTime-Glo MT Cell Viability Assay is a nonlytic, homogeneous, bioluminescent method to measure cell viability in real time using a simple, plate-based method. The assay involves adding NanoLuc luciferase and a cell-permeant prosubstrate to cells in culture. Viable cells reduce the proprietary prosubstrate to generate a substrate for NanoLuc luciferase. This substrate diffuses from cells into the surrounding culture medium, where it is rapidly used by the NanoLuc Enzyme to produce a luminescent signal. The signal correlates with the number of viable cells, making the assay well suited for cytotoxicity studies.\nTox21 Assay Protocol Summary: The mixture of Hek293 cell suspension and reagents were dispensed at 600cells/6 ul/well in 1536-well tissue culture treated black solid bottom plates using a Multidrop dispenser. After the assay plates were incubated at a 37 C/5% CO2 incubator for 5 hours, 23 nL of compounds dissolved in DMSO, positive and negative controls was transferred to the assay plate by a pintool work station. The plates were incubated at 37 C for 40 hours. The luminescence intensity were measured at 0h, 8h, 16h, 24h, 32h and 40h time points using ViewLux plate reader during compound treatment.", "units": {"max response": "%"}, "values": [{"smiles": "O=C1CCCCCN1SSN1CCCCCC1=O", "max response": -12.6}, {"smiles": "N#CSc1ccc(N)c([N+](=O)[O-])c1", "Potency": "49.3 µM (active)"}, {"smiles": "C[C@]12CCC(=O)C=C1CC[C@@H]1[C@@H]2[C@@H](O)C[C@@]2(C)[C@H]1CC[C@]2(O)C(=O)COC(=O)CCC(=O)O", "max response": -8.8}, {"smiles": "OC1(c2ccc(Cl)c(C(F)(F)F)c2)CCN(CCCC(c2ccc(F)cc2)c2ccc(F)cc2)CC1", "Potency": "9.52 µM (active)"}, {"smiles": "Cc1ccc2oc(CN(Cc3ccccc3)C(=O)Nc3c(F)cc(F)cc3F)c(-c3ccc(Cl)cc3)c2c1", "max response": -18.1}, {"smiles": "Cc1cccc(S(=O)(=O)O)c1C", "max response": -3.36}, {"smiles": "O=C(O)c1ccc(Cl)c(Cl)c1", "max response": 2.99}, {"smiles": "ON=C1CCCC1", "Potency": "22.6 µM (active)"}, {"smiles": "[Cl][Au]([Cl])[Cl]", "Potency": "3.09 µM (active)"}, {"smiles": "C/C=C1/C(=O)C[C@H]2[C@@H]3CCC4=CC(=O)CC[C@]4(C)[C@H]3CC[C@]12C", "Potency": "48.8 µM (active)"}, {"smiles": "CC/C(=C(\\c1ccc(O)cc1)c1ccc(OCCN(C)C)cc1)c1ccccc1", "Potency": "17.4 µM (active)"}, {"smiles": "CCCCCCCCCCCCCCCC(=O)OC[C@H](O)[C@H]1OC(=O)C(O)=C1O", "max response": -4.9}, {"smiles": "CC(C)C(C)(C)C(C)(C)C(C)(C)S", "max response": 0.74}, {"smiles": "[O-][n+]1ccccc1SSc1cccc[n+]1[O-]", "Potency": "1.17 µM (active)"}, {"smiles": "COc1cc(-c2ccc(N=C=O)c(OC)c2)ccc1N=C=O", "max response": -10}, {"smiles": "O=C(Oc1ccccc1)c1ccccc1C(=O)Oc1ccccc1", "max response": -2.84}, {"smiles": "O=C1C=CC(=O)N1", "Potency": "11.3 µM (active)"}, {"smiles": "CNC(=O)c1ccccc1", "max response": -8.54}, {"smiles": "O=C(O)c1cc(O)c2c(c1)C(=O)c1cccc(O)c1C2=O", "max response": -10.8}, {"smiles": "CC(C)(C)C(=O)OCOC(=O)C1N2C(=O)CC2S(=O)(=O)C1(C)C", "note": "(stereo not given)", "max response": 5.75}, {"smiles": "CCCC(C)c1ccccc1O", "note": "(stereo not given)", "max response": -11.1}, {"smiles": "Oc1ccc2cc(SSc3ccc4cc(O)ccc4c3)ccc2c1", "Potency": "55 µM (active)"}, {"smiles": "CCc1cc(Cc2cc(CC)cc(C(C)(C)C)c2O)c(O)c(C(C)(C)C)c1", "Potency": "21.9 µM (active)"}, {"smiles": "Cc1cc(C2CCCCC2)n(O)c(=O)c1", "Potency": "1.69 µM (active)"}, {"smiles": "Clc1ccc2n[nH]nc2c1", "max response": 4.16}, {"smiles": "Fc1ccc(C(c2ccc(F)cc2)N2CCN(C/C=C/c3ccccc3)CC2)cc1", "Potency": "19 µM (active)"}, {"smiles": "CCN1/C(=C/C=C/c2sc3ccccc3[n+]2CC)Sc2ccccc21", "Potency": "0.0585 µM (active)"}, {"smiles": "CN(C)[C@@H]1C(=O)C(C(N)=O)=C(O)[C@@]2(O)C(=O)C3=C(O)c4c(O)ccc(Cl)c4[C@@H](O)[C@H]3C[C@@H]12", "max response": -2.42}, {"smiles": "O=C1C=CC(=O)N1c1ccc(Cc2ccc(N3C(=O)C=CC3=O)cc2)cc1", "Potency": "12.3 µM (active)"}, {"smiles": "COc1cc(-c2nc(NC(=O)c3cc4cc(C)cc(C)c4n3CC(=O)O)sc2CCC2CCCCC2)c(OC)cc1Cl", "Potency": "22.5 µM (active)"}, {"smiles": "Cc1[nH]cnc1C[C@H]1CCc2c(C)c3ccccc3n2C1=O", "Potency": "23.9 µM (active)"}, {"smiles": "CCC(N)(CO)CO", "max response": 11.9}, {"smiles": "CN(C)C(=O)C1(N2CCCCC2)CCN(CC[C@@]2(c3ccc(Cl)c(Cl)c3)CN(C(=O)c3ccccc3)CCO2)CC1", "Potency": "11.5 µM (active)"}, {"smiles": "C[C@@H]1C[C@H]2[C@@H]3CCC4=CC(=O)C=C[C@]4(C)[C@@]3(Cl)[C@@H](O)C[C@]2(C)[C@@]1(OC(=O)c1ccco1)C(=O)CCl", "max response": -19.5}, {"smiles": "CCC(Cl)C(Cl)C(Cl)CC(Cl)C(Cl)C(C)Cl", "note": "(stereo not given)", "max response": -19.8}, {"smiles": "On1ccccc1=S", "Potency": "3.85 µM (active)"}, {"smiles": "Cc1onc(-c2ccccc2Cl)c1C(=O)N[C@@H]1C(=O)N2[C@@H]1SC(C)(C)[C@@H]2C(=O)O", "max response": -0.669}, {"smiles": "NC(=O)NS(=O)(=O)c1ccc(N)cc1", "max response": 2.7}, {"smiles": "CCCCCCCCNC(C)C(O)c1ccc(SC(C)C)cc1", "note": "(stereo not given)", "Potency": "8.49 µM (active)"}, {"smiles": "C=CC(=O)OCC(CO)(COC(=O)C=C)COC(=O)C=C", "Potency": "3.48 µM (active)"}]}]}
